Data reported in PubChem BioAssay AID1508600 (Functional Genomics Laboratory (NCATS/FGL), 2020).
In all, about 53,000 sequences went through this assay and about 3,700 (7%) were called active. The full list was thinned out, with actives kept by preference. Unmarked numbers belong to inactive results.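 How the source made its calls: active means gene knockdowns whose robust z-score for IL-1 alpha signal is at least 2 or at most -2, so actives lie on both sides; inactive means the rest.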

Assay: Components of the Cytosolic LPS Sensing Pathway: Gene Identification via Genome-wide siRNA Screen;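 further: robust z of the log signal after scaling to non-targeting control siRNA wells of the plate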
Conditions: RAW264.7 macrophages, IL-1a HTRF, actives lie on both sides, screened at 100 nM (by protocol), cells primed 5 h with Pam3CSK4 first
Outline: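 Three distinct siRNAs per gene were tested singly at 100 nM in RAW264.7 macrophages. Following Pam3CSK4 priming and 24 hour LipidA transfection, IL-1a secretion was read by HTRF.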
In the case of GGACUUCUUGGACCUACUUTT against F5, the z-score is reported as -1.55.
For GGAAUGCUACAACUCAAAATT against Ptk2, the z-score was -0.861.
In the case of GGCUUUGAGAGUUUGUCACTT against 2410004B18Rik, the z-score is reported as -1.62.
In the case of GGACAGAGCAUCACAGAAGTT against Tmem154, the z-score is reported as -2.33 (active).
In the case of GGAUGAUAUCUCAGUCAUGTT against Sult2a8, the z-score is reported as 0.462.
For GCUGAUUUCAUUGCAUCCGTT against Olfr483, the z-score was 2.12 (active).
With GGAUAAGAAACACAAGAAGTT against Srrm1 the z-score was 2.04 (active).
In the case of CGGCACCUAUGAGUCUUACTT against Cyp4x1, the z-score is reported as 2.13 (active).
GGAAAACUAACCAAAAUAGTT against F3 showed a z-score of 1.45.
Sequence GGAGACCUCAGCUGAUAUUTT against Tmem109 has a z-score of 0.51.
GGCUAUGUCUGUUUCCUUUTT against Defa-rs10 showed a z-score of 0.963.
With GGCCUACAUCAUUCACUCCTT against Olfr64 the z-score was -0.384.
In the case of GGGAAAGGAUUUUUACAUUTT against Ctdsp1, the z-score is reported as 1.83.
In the case of CGGAAUGCCAAAGAUGUGGTT against Sult1d1, the z-score is reported as -0.872.
Sequence GGAAACAAGGGACUCUGUATT against Col4a4 has a z-score of 0.906.
For GGACACCUGAUUUUCUUCUTT against Slc41a3, the z-score was -0.364.
In the case of GGUUCAGUUUUGGCUGGCUTT against Olfr558, the z-score is reported as 2.04 (active).
With GCAUCAGAGAAGUGCGAGCTT against Pafah2 the z-score was -0.0121.
Work on GGAUGACAUGUCAUCAAAGTT against Vmn1r89 yielded a z-score of -1.38.
With GGUGCUGAUUACAGUAGAATT against Pcdhga10 the z-score was 2.01 (active).
In the case of GGCUAAAACACUUAUCAAUTT against Poteg, the z-score is reported as -2.32 (active).
Work on GGGUUUCGCUAGAACCAUUTT against Plekhg5 yielded a z-score of -0.541.
In the case of GGUGAUUUCGGGUAACGAGTT against Ddr1, the z-score is reported as -2.17 (active).
With GCAAACUCGGACUUUCAAATT against Lamtor3 the z-score was 0.443.
CCACUUCAUGAUUGAGUGCTT against Phf8-ps gave a z-score of -0.836.
For CCUGUCCAGGGUUUGACCATT against Man2c1, the z-score was -1.12.
GGACUUUUGGCACUCUUAUTT against Snx10 gave a z-score of 0.127.
Sequence GGCUCGGACCAAAAAAAUUTT against Msantd3 has a z-score of -1.33.
For CGCCCAUGUACAGAUUUGUTT against Olfr429, the z-score was -2.33 (active).
For GCUCCAGAAUAUAUUGUUCTT against Arfgap3, the z-score was 1.39.
GGGACAAUACCAAUUUCUCTT against Car15 showed a z-score of -0.209.
GGCAGAACCCACUGAGAAATT against Pakap showed a z-score of -0.349.
In the case of GGUGAUGAUGUCCAGAAGUTT against Kdm4d, the z-score is reported as -0.913.
For GGAGAUCCAGGCAAUUUUUTT against Pink1, the z-score was 0.779.
Work on CCUGCUUUGUAUCUCCUCCTT against Csprs yielded a z-score of 0.184.
For GGCAUUGAAGGAAGUGAUCTT against Psmg3, the z-score was -2.9 (active).
Sequence GGAUAGACACUAGGAUCCUTT against Pdcd1lg2 has a z-score of 0.721.
For “GCUGAUUUCUCAAACAUGATT against Serpinb10”, the z-score was -0.489.
In the case of GGUAAAUGUCUGCUCUGAGTT against Selenok, the z-score is reported as -2.53 (active).
GGUGUCUUUUUUUACAAGATT against Tnfsf11 showed a z-score of 0.233.
CCUUCUUUAUAGGUAUGACTT against Klhl36 showed a z-score of 0.91.
In the case of GGUAUUUAGGUUGAUAACATT against Kbtbd8, the z-score is reported as -0.206.
“GGCUUAAGGUGAGAUAUUCTT against Sp9” showed a z-score of -0.524.
With GGAUCUACGCAAGCAAGCATT against Oxnad1 the z-score was 2.12 (active).
In the case of GGUUCACCUGGAUUCUGCATT against Clasrp, the z-score is reported as -2.1 (active).
Sequence GCGACUGUGGUGGUUACAUTT against Bcas2 has a z-score of 0.444.
For GGAGGAUGAGAUGAUGCCATT against Sez6l2, the z-score was -2.19 (active).
GGUUACUGCUCUCAUGUACTT against Olfr247 gave a z-score of -1.28.
In the case of CCUUUAAAGGGCAUAUUCATT against Clip1, the z-score is reported as 1.46.
For GAUCUUUCGACACAUCACCTT against Cyp4a12a, the z-score was -2.02 (active).
Sequence GGAAGAAAUUCCUAAUGAATT against Igsf11 has a z-score of -1.01.
For GGCGAACUGAAGGAUAUGGTT against Anapc5, the z-score was 0.835.
For GGAAAUCUACAUCAUGGCUTT against Ift140, the z-score was -2 (active).
For GCAUAAGCUACUGCUGACATT against Pcdha6, the z-score was -0.782.
Sequence GUCUUUCCCUAAAAACAGCTT against Vmn1r47 has a z-score of -1.28.
In the case of GCAGAGGGACAGUCUACAUTT against Rorc, the z-score is reported as -0.534.
For GGAAAGGUUUAAUCAUGAATT against Spred1, the z-score was 0.602.
With GCGGUUAUCUGCAUAUAGATT against Ahctf1 the z-score was -2.47 (active).
For CCCUGACCUUCAGAUUGUGTT against Olfr788, the z-score was 0.14.
With GCUUUACCUGCAUAUUCCATT against Nradd the z-score was -2.04 (active).
Sequence CCAAACUUUUGUGGAACAGTT against Galnt9 has a z-score of 0.0294.
CCAGACUGAGAAGAUAUGATT against Meox2 gave a z-score of -0.146.
Sequence GGCACUCCCUAAUGAACUCTT against Adck5 has a z-score of 1.42.
GCCCUUGGAAUUUACCACUTT against Aldh8a1 showed a z-score of -0.546.
GGAUCGAAUCAGGAAUGAATT against Nphs1 gave a z-score of 1.39.
Work on GUAUGUUUGGGCUUAGCCUTT against Olfr1348 yielded a z-score of -1.21.
GGGCAUUGGCAAGAAAAAGTT against Ahdc1 showed a z-score of -0.543.
With GGCUGAAGAGGAUCGGUACTT against Atpif1 the z-score was 2.08 (active).
With GGCUAUCCUCUUUUACCAUTT against Dele1 the z-score was -0.374.
For CGUGGACUAAAAGUUUUCATT against Mmp12, the z-score was 3.63 (active).
In the case of GGAUGGACUAAAUGAUGAUTT against Ythdf2, the z-score is reported as -0.00923.
For CCACCUUUCGUGCAUUAUCTT against Coro6, the z-score was 1.32.
For GCCGACUCAUGGUUUAGAATT against Tmem18, the z-score was -0.0972.
GGGCAUUAGGGUGGUAGCATT against Gapdhs showed a z-score of -0.826.
For GGUUCUCCAAGGAAAGAGGTT against 2310002L09Rik, the z-score was 2.8 (active).
For GCGAGUCUAUGUGUUCCCUTT against Cox4i2, the z-score was 0.187.
With CCACGCUCUCAAGGUAUAGTT against Cyp2d22 the z-score was -2.81 (active).
For GCUAUGGGAUAUGAGCUGATT against Antkmt, the z-score was -0.75.
Work on GGAAGGAGCUUCGAAAAAATT against Pex16 yielded a z-score of 0.129.
GCACCUCUCUACAUUACUGTT against Igflr1 gave a z-score of -0.0949.
Sequence CCUAGAGCCGUGUGCAUACTT against Plp2 has a z-score of 0.891.
For “CCAUUUGAUCAAGCUUUAGTT against Spock3”, the z-score was 0.0957.
For GGCGAAGGGCAAGAAUAAATT against Hes1, the z-score was 2.16 (active).
For “GCAUAAAUUUCAAGAGCGCTT against Gigyf1”, the z-score was -0.243.
Work on GGAACAAGAAGAAGAAAAATT against Slco3a1 yielded a z-score of -1.03.
GCUCUUUCUAGCUUAUGAUTT against Chmp1b gave a z-score of -0.464.
CCCAUUCUGUAUAUAGUGCTT against Adam6a gave a z-score of -0.0363.
In the case of GCUUUAGAUACGUGAUUAGTT against Desi2, the z-score is reported as -0.125.
Sequence GGGACGAUGUCACUAUUAATT against Myrip has a z-score of 1.31.
GGUGCUGAUGAAGUUCAUGTT against Ap1b1 showed a z-score of 1.47.
Work on GGACCUAUACAAGGGAGGUTT against Il1f10 yielded a z-score of 1.17.
For GGGAAUCACCCUGAGAAAGTT against Ccndbp1, the z-score was -0.269.
Work on CGAUUCCGUCAAAUUAAAGTT against Catsper2 yielded a z-score of 0.156.
GCUUCGCUCGCAUUCUUAUTT against Rsrc1 gave a z-score of -0.299.
Work on GGAAUACGGAAUCAUGGUUTT against Ift52 yielded a z-score of -0.0653.
Sequence GCUCUACCGUUAAGUUAUUTT against Eif4e2 has a z-score of 0.499.
For CCGGCUAUGAAGAUGAGUATT against Cox6a1, the z-score was 3.21 (active).
Sequence GCCCAGGUCUAAUGUCUAATT against Tac4 has a z-score of 0.234.
Sequence GGUAAAGCAAGAGAGUAUUTT against Hccs has a z-score of -0.629.
“GCCUCGAUUCACCAAGUGUTT against Ghr” showed a z-score of -0.663.
For “CCUUCUAGAUGUCUUAAGATT against Zfp41”, the z-score was -0.244.
Sequence GGGAAAUCAGAUAAAGCCCTT against Myl12a has a z-score of 0.874.
With GGUAUGAAACCGUAUAAAUTT against Zfp60 the z-score was 0.00529.
In the case of CCUUUUGAUGCAUCCCGUCTT against Bpifb3, the z-score is reported as 0.709.
Sequence GGUUUUUGUGGCUGAUCUUTT against Zfp711 has a z-score of -0.545.
Work on GGUUAUCAAAGCUAAGAAUTT against Ifi209 yielded a z-score of -0.0859.
In the case of GGGAAGGAGAGUAUUCCAATT against Mrpl14, the z-score is reported as 3.44 (active).
